Reference: PubChem BioAssay (NCI)
About 83,000 compounds went through this panel and 20% of them were active in at least one assay; those are over-represented in the sample as a whole.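 Compound tested at a single concentration for 48 hours in 96-well plates; a percent growth value below 10 was scored as active.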 The source made the active and inactive calls.

Tests used:
Experiment in all cases: NCI-60 one-dose screen, 48 h (100 = growth as untreated, 0 = no growth, -100 = all killed)
Settings in all cases: 10 µM unless noted
SK-MEL-2 melanoma = system: SK-MEL-2 melanoma
EKVX NSCLC = system: EKVX NSCLC
SN12C renal = system: SN12C renal
UO-31 renal = system: UO-31 renal
TK-10 renal = system: TK-10 renal
ACHN renal = system: ACHN renal
CAKI-1 renal = system: CAKI-1 renal
A498 renal = system: A498 renal
CCRF-CEM leukemia = system: CCRF-CEM leukemia
MOLT-4 leukemia = system: MOLT-4 leukemia
SR leukemia = system: SR leukemia
RPMI-8226 leukemia = system: RPMI-8226 leukemia
OVCAR-8 ovarian = system: OVCAR-8 ovarian
OVCAR-4 ovarian = system: OVCAR-4 ovarian
SK-OV-3 ovarian = system: SK-OV-3 ovarian
IGROV1 ovarian = system: IGROV1 ovarian
OVCAR-3 ovarian = system: OVCAR-3 ovarian
HS 578T breast = system: HS 578T breast
NCI/ADR-RES ovarian = system: NCI/ADR-RES ovarian
OVCAR-5 ovarian = system: OVCAR-5 ovarian

| SMILES | growth (SK-MEL-2 melanoma) | growth (EKVX NSCLC) | growth (SN12C renal) | growth (UO-31 renal) | growth (TK-10 renal) | growth (ACHN renal) | growth (CAKI-1 renal) | growth (A498 renal) | growth (CCRF-CEM leukemia) | growth (MOLT-4 leukemia) | growth (SR leukemia) | growth (RPMI-8226 leukemia) | growth (OVCAR-8 ovarian) | growth (OVCAR-4 ovarian) | growth (SK-OV-3 ovarian) | growth (IGROV1 ovarian) | growth (OVCAR-3 ovarian) | growth (HS 578T breast) | growth (NCI/ADR-RES ovarian) | growth (OVCAR-5 ovarian) |
| --- | --- | --- | --- | --- | --- | --- | --- | --- | --- | --- | --- | --- | --- | --- | --- | --- | --- | --- | --- | --- |
| COc1ccc(-c2[nH]c3ccccc3c2-c2ccc(OC)cc2)cc1 | 64.6% (inactive) | 73.8% (inactive) | 63.4% (inactive) | 67.7% (inactive) | 87.4% (inactive) | 65.3% (inactive) | 63.2% (inactive) | 45% (inactive) | 9.28% (active) | 49.9% (inactive) | 6.13% (active) | 24.1% (inactive) | 86.1% (inactive) | 61% (inactive) | 61.7% (inactive) | 88.2% (inactive) | 12.9% (inactive) | 49.5% (inactive) | 36.2% (inactive) |  |
| COc1ccc(-c2c[nH]c(C(=O)O)c2-c2cc(OC)c(OC)c(OC)c2)cc1 | 49.2% (inactive) | 63.3% (inactive) | 43.9% (inactive) | 31.9% (inactive) | 63.3% (inactive) | 38.4% (inactive) | 29.8% (inactive) | -14.5% (active) | 42.2% (inactive) | 56.4% (inactive) | 18.7% (inactive) | 36% (inactive) |  | 49.9% (inactive) | 53.2% (inactive) | 54.8% (inactive) | -2.04% (active) | 9.64% (active) | 24.2% (inactive) | 80.6% (inactive) |
| COc1ccc(N2CCN(S(=O)(=O)c3oc(-c4ccccc4)nc3C#N)CC2)cc1 | 72.4% (inactive) | 118% (inactive) | 68.9% (inactive) | 85.9% (inactive) | 71.6% (inactive) | 79.2% (inactive) | 107% (inactive) | 128% (inactive) | 4.32% (active) | 3.95% (active) | 6.1% (active) | 41.4% (inactive) | 60.2% (inactive) | 86.7% (inactive) | 113% (inactive) | 54.6% (inactive) | 73.3% (inactive) | 104% (inactive) | 91% (inactive) |  |
| COc1cc(/C=C2\C(=O)N(CCCCn3c4ccccc4c(=O)c4ccccc43)c3ccccc32)cc(OC)c1O | 26.5% (inactive) | 74% (inactive) | 71.1% (inactive) | 49.5% (inactive) | 120% (inactive) | 63.3% (inactive) | 52% (inactive) | 75.5% (inactive) | 15.9% (inactive) | 29% (inactive) | 14.7% (inactive) | 35.2% (inactive) | 50.1% (inactive) | 56.1% (inactive) | 97.1% (inactive) | 52.3% (inactive) | 31.6% (inactive) | 68.8% (inactive) | 48.6% (inactive) |  |
| CC1(C)C(N)=Nc2cc(OCCCCN3Cc4ccccc4C3)c(OCC3CC3)cc21 | 110% (inactive) | 78.6% (inactive) | 81.9% (inactive) | 60.5% (inactive) | 86.9% (inactive) | 87.8% (inactive) | 56.3% (inactive) | 109% (inactive) | 99.4% (inactive) | 101% (inactive) | 93.4% (inactive) | 100% (inactive) | 76.2% (inactive) | 82.6% (inactive) | 89% (inactive) | 79.4% (inactive) | 78% (inactive) | 88.3% (inactive) | 92.6% (inactive) |  |
| c1cc(NCCCCN2CCOCC2)c2ccc3c(ccc4c(NCCN5CCOCC5)ccnc43)c2n1 | 99.2% (inactive) | 94.8% (inactive) | 64.8% (inactive) | 64.7% (inactive) | 143% (inactive) | 60.2% (inactive) | 64.2% (inactive) | 86.1% (inactive) | 36.9% (inactive) | 43.2% (inactive) | -7.92% (active) | 98.2% (inactive) | 79.2% (inactive) | 91.5% (inactive) | 101% (inactive) | 65.6% (inactive) | 105% (inactive) | 88.6% (inactive) | 88.1% (inactive) |  |
| CC1(C)C(N)=Nc2cc(OCCCN3Cc4ccc(OCCc5cn(CC(=O)N6CCC(CCN7CCCC7)CC6)nn5)cc4C3)c(OCC3CC3)cc21 | 109% (inactive) | 101% (inactive) | 96.1% (inactive) | 90.8% (inactive) | 100% (inactive) | 103% (inactive) | 91.2% (inactive) | 104% (inactive) | 96.2% (inactive) | 99.9% (inactive) | 115% (inactive) | 88.8% (inactive) | 92% (inactive) | 94.6% (inactive) | 105% (inactive) | 101% (inactive) | 114% (inactive) | 97.2% (inactive) | 103% (inactive) |  |
